# dFosB act-1: activators of mouse delta FosB homodimer. P13346. purified delta FosB, TAMRA-CDK5 oligo fluorescence polarization; percent of positive-control signal above neutral wells. activation, % at 25 µM. 340,000 compounds, 0.99% hits;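 active = mean activation above about 17%, with every replicate also reaching it, limit read from the data, passing the limit was not always enough; inconclusive = only one of the two conditions met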
# Rpn11 block: Rpn11 (human) deubiquitinase inhibition; O00487; 360,000 compounds, 0.59% hits; human 26S proteasome, Ub4-pepOG fluorescence polarization; 20S core pre-blocked with epoxomicin; inhibition, % at 20 µM; AID 588493;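 active = inhibition at 20 µM, scaled to each plate's controls, above about 33%, limit read from the data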
# EBNA-1 inhibitor: blocks EBNA-1 binding to DNA; EBNA-1 DNA binding, fluorescence polarization; inhibition, % at 14.8 µM; 300,000 compounds, 0.34% hits; in the data active = inhibition above about 28%
# ZTA DNA inh: ZTA (EBV) inhibition in EBNA-1 counter-screen; P03206; ZTA-DNA binding, fluorescence polarization; inhibition, % at 11 µM; 320,000 compounds, 0.15% hits; AID 2234; in the data active = inhibition above about 33%
# Target sequence (P03206 whole entry, looked up): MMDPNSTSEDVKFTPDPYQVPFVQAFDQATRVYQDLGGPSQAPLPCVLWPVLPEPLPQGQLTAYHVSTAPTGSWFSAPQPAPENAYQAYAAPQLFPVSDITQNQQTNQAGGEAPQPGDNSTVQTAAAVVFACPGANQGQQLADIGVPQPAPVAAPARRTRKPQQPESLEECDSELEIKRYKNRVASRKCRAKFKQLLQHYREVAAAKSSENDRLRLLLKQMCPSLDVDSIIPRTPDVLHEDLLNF
# TPT1 inh: C. albicans TPT1 enzyme inhibition. recombinant caTPT1, FP RNA substrate dephosphorylation. inhibition, % at 5 µM. 300,000 compounds, 0.81% hits;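 active = inhibition above the mean of all tested compounds plus 3 SD, set per screening campaign, cut at about 24% in these data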;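 also: plate controls were DMSO alone for no effect and ferristatin control at 100 nM for full effect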
# NR3A LBD binder: modulators (binders) of human NR3A ligand-binding domain; 340,000 compounds, 2.5% hits; NR3A LBD differential scanning fluorimetry, Tm shift; 0% = protein alone, 100% = glycine-bound protein; AID 1259313; Tm shift relative to glycine control, % at 25 µM;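 active = melting temperature shift of at least 10% of the positive control shift, at one fixed dose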
# dFosB act-2: delta FosB (mouse) homodimer activation. shares compounds with dFosB act-1. purified delta FosB, TAMRA-CDK5 oligo fluorescence polarization; normalised: neutral wells 0, positive control 100. activation, % at 24.9 µM. 2,400 tested, under 10 active;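 active = highest replicate activation at or above 34% and every replicate reaching that threshold; inconclusive = meets only one of the two criteria; inactive = meets neither criterion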;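 also: higher polarization means more probe DNA bound by delta FosB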
# The depositor's hits bear a star; ? = inconclusive; nt = not tested or not shown. Hits are enriched below; roughly 4.5% of the tested compounds scored in any of these assays.
SMILES,dFosB act-1,Rpn11 block,EBNA-1 inhibitor,ZTA DNA inh,TPT1 inh,NR3A LBD binder,dFosB act-2
Cc1ccc(CNC(=O)c2nnn(CC(=O)Nc3cccc(C)c3C)c2N)cc1,66*,16,3,-1,-1,-4,-1
CCOc1ccc(/C=N/NC(=O)c2nnn(-c3nonc3N)c2COc2ccc(F)cc2)cc1,40*,17,9,2,3,39*,-1
CN(C)S(=O)(=O)c1cccc(NC(=O)CN2C(=O)NC(Cc3c[nH]c4ccccc34)C2=O)c1 (stereo unspecified),-8,-1,2,-6,-5,0,nt
COc1ccc(/C=N/Nc2nc(Nc3ccccc3)nc(N3CCCC3)n2)cc1,47*,2,10,2,4,4,1
CCCc1ccc(S(=O)(=O)N/N=C\c2ccc3c(c2)OCO3)cc1,-6,-6,nt,nt,nt,-5,nt
CCOC(=O)c1[nH]c2ccc(OC)cc2c1NC(=O)c1ccc2c(c1)OCO2,-10,4,-20,4,2,2,nt
O=C(c1cc2ccccc2oc1=O)N(c1ccc(Cl)cc1)C1C=CS(=O)(=O)C1 (stereo unspecified),1,-10,2,-6,-2,-3,nt
C=CCOc1c(Br)cc(/C=N/NC(=O)Cc2ccc(C(F)(F)F)cc2[N+](=O)[O-])cc1OC,37*,-4,2,-6,4,2,-1
CC(O)(c1cccc(F)c1)c1nc(-c2cccc3cccnc23)cs1 (stereo unspecified),nt,-2,nt,nt,nt,nt,nt
O=C(Nc1cccc(-n2cnnn2)c1)c1cc2ccccc2o1,37*,8,6,9,-1,-31,6
O=C(Nc1ccc(-c2cc3ccccc3oc2=O)c(Cl)c1)c1cccnc1,84*,1,2,-5,2,8,3
Nc1nonc1-n1nnc(C(=O)N/N=C/c2cccc(Cl)c2)c1-c1ccc2c(c1)OCO2,72*,4,-2,1,-4,7,1
O=C(Nc1ccon1)c1cc2c(s1)CCCC2,-16,-5,-3,2,0,6,nt
CSc1ccc(-c2sc(Nc3ccccc3)n[n+]2-c2ccc(F)cc2)cc1,23*,nt,3,7,-4,0,6
N#C/C(=C\c1ccccc1)C(=O)NCc1ccc(F)cc1,-11,4,6,24,-1,3,nt
Cc1ccc(-c2c(C(=O)N/N=C/c3ccncc3)nnn2-c2nonc2N)cc1,-18,0,1,-8,-2,1,nt
CCn1cc(C(=O)OCC(=O)c2cc(C)n(-c3ccc(OC(F)F)cc3)c2C)c(=O)c2ccc(C)nc21,-6,17,0,-34,-2,-8,nt
Cc1ccc(Cl)cc1NC(=O)c1ccccc1OCC(=O)Nc1ccc(Cl)cc1,33*,2,-2,1,1,30*,3
CC1CC(C)CN(C(=S)SCc2nc(N)nc(Nc3ccccc3)n2)C1 (stereo unspecified),38*,-4,0,3,-3,8,3
Cc1ccc2oc(-c3ccc(NC(=O)c4ccc5c(c4)OCO5)cc3)nc2c1,45*,16,7,-4,-2,22*,2
O=C(c1ccc(F)cc1)n1c(NCc2ccccc2)n[nH]c1=S,35*,0,-4,-4,-4,-2,-2
CN(CC(=O)Nc1ccc(Cl)cc1)CC(=O)N1CCc2ccccc21,nt,-2,nt,nt,nt,nt,nt
O=S(=O)(c1ccc2c(c1)OCO2)N1CCN(c2nnnn2-c2ccccc2)CC1,25*,4,18,4,1,1,1
COc1ccc(N2CCN(CCOc3ccc4c(C)cc(=O)oc4c3)CC2)cc1,-2,2,-4,8,1,4,nt
CCn1c(CSc2ncn[nH]2)nc2cc(C(=O)O)ccc21,-12,-7,6,-11,-6,2,nt
COc1ccc(C(=O)Nc2nc(-c3ccccc3)c(C(C)=O)s2)c(OC)c1,32*,-3,5,12,-2,0,3
C/C(=N\Nc1nc2ccccc2[nH]1)c1ccc(C)o1,6,5,8,4,-3,-1,nt
